The list is not random: actives were taken first. Their share in the collection is about 3.7%.
BoNT-F LC inh: BoNT/F light chain protease inhibitors, primary screen, biochemical, flow cytometry, MLPCN library; Botulinum neurotoxin type F light chain protease (Clostridium botulinum); Multiplex microsphere protease cleavage assay; inhibition, % at 10 µM; 360,000 tested, 0.22% active; AID 588497, 2011; in the data active = inhibition above about 35%, passing the limit was not always enough; inconclusive = no clear call, values can overlap the other calls
BoNT-A LC inh2: BoNT/A light chain protease inhibitors, primary screen, biochemical, flow cytometry, MLPCN library; inhibition, % at 10 µM; multiplex microsphere protease substrate cleavage; AID 588499, 2011; 360,000 tested, 0.17% active; Botulinum neurotoxin type A light chain protease (Clostridium botulinum A str. ATCC 3502)
Anthrax LF prot: Bacillus anthracis LF protease inhibitors, primary screen, biochemical, multiplex microsphere, MLPCN library | multiplex microsphere protease cleavage assay | Lethal factor (Bacillus anthracis), P15917 | inhibition, % at 10 µM | 360,000 tested, 0.12% active
Target sequence (P15917 whole entry, looked up): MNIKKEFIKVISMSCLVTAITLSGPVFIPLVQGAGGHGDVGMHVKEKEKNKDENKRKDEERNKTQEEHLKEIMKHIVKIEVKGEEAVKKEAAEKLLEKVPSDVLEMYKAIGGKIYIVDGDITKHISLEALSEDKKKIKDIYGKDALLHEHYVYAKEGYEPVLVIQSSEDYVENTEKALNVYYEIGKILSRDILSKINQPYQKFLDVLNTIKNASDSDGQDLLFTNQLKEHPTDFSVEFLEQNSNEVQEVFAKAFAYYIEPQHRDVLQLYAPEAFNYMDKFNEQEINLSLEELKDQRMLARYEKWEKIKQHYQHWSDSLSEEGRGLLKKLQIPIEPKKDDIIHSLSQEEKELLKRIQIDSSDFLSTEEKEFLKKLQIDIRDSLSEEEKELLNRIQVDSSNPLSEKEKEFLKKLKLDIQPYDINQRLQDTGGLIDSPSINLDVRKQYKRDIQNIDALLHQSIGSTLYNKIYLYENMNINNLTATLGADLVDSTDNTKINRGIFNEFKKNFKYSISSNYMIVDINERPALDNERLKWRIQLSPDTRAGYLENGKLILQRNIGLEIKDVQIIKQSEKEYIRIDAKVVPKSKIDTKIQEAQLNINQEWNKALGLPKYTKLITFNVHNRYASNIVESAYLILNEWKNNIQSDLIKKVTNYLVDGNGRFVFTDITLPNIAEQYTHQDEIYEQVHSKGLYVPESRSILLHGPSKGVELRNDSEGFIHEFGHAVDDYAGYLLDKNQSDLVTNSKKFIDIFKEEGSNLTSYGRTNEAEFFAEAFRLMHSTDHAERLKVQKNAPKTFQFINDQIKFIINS
Autofluor counter: counter-screen for toxin protease inhibitors: compound fluorescence. compound autofluorescence counterscreen, microsphere flow cytometry; active compounds read high. fluorescence intensity (test concentration not listed). 360,000 tested, 3.1% active. AID 624483; in the data active = fluorescence intensity above about 16000; inconclusive = no clear call, values can overlap the other calls
MazEF act: activators of E. coli MazEF toxin-antitoxin RNase, primary screen, biochemical, fluorescence, uHTS | FAM/BHQ RNA-DNA oligo cleavage fluorescence, 5 h | 350,000 tested, 0.32% active | AID 504720, 2011 | Endoribonuclease toxin MazF (Escherichia coli (strain K12)), P0AE70 | activation, % at 20 µM; in the data active = activation above about 50%
A number is an active result; . = inactive; ? = inconclusive; / = no result given. Cut-off read from the data, not from the text of the source, unless noted: active = inhibition above about 30%; inconclusive = no clear call, values can overlap the other calls; inactive = below that.

SMILES	BoNT-F LC inh	BoNT-A LC inh2	Anthrax LF prot	Autofluor counter	MazEF act
O=C(Cc1ccccc1)N1CCCC1c1ccccc1 (stereo not given)	.	.	.	21410	.
CN(C1CCCCC1)S(=O)(=O)c1ccc(=S)[nH]c1	.	.	.	.	.
CC(C)C(NS(=O)(=O)c1c(Cl)cccc1Cl)C(=O)OCC(=O)c1c[nH]c2ccccc12 (stereo not given)	.	58	.	.	.
COC(=O)CN(C(=S)Nc1ccc(F)cc1)C1CC(=O)N(c2ccc(OC)cc2)C1=O (stereo not given)	.	?	.	22916	.
CC1(C(=O)Nc2c(F)c(F)c(F)c(F)c2F)CC1(Br)Br (stereo not given)	?	.	31	.	.
CC(OC(=O)CCCCCN=C1NS(=O)(=O)c2ccccc21)C(=O)Nc1cc(Cl)cc(Cl)c1 (stereo not given)	.	.	.	.	.
COc1ccc(C(=O)Nn2c(CC(C)C)nc3cc(OC)c(OC)cc3c2=O)c(OC)c1	?	.	.	.	.
CCOC(=O)C1CCN(C(=O)c2ccc(N(C)S(=O)(=O)c3ccc(OC)cc3)cc2)CC1	.	.	.	.	.
O=C1NCCN1C(=O)N(c1ccccc1)c1ccccc1	.	.	.	22362	.
COc1cc(/C=C2\SC(c3ccc(C)cc3)=NC2=O)cc(OC)c1OC	.	.	.	.	102
COc1ccc(NC(=O)N2CCN(S(C)(=O)=O)CC2)cc1OC	.	.	.	22966	.
COCc1[nH]nc2c1C(c1ccnc3ccccc13)C(C#N)=C(N)O2 (stereo not given)	.	.	.	16149	.
COc1ccc2cc(C(C)C(=O)Nc3cccc(S(=O)(=O)N(C)C)c3)ccc2c1 (stereo not given)	.	.	.	.	.
CCNC(=O)N1C(=O)C2(OCCO2)c2ccccc21	.	.	.	.	.
COC(=O)c1ccccc1NC(=S)NC(=O)COc1ccc(C(C)C)cc1	.	.	.	.	.
C[C@H]1CCC[C@@]2(O[C@H](CCO)C[C@@H](O)[C@@H]2O)O1	.	.	.	.	.
O=C(O)CCc1ccc(S(=O)(=O)NCCc2ccccc2)cc1	.	.	.	20869	.
COc1ccc(-c2csc(N(CCc3ccc(OC)c(OC)c3)C(=O)COc3ccccc3)n2)cc1	.	?	.	19913	.
CC(Oc1ccccc1)C(=O)Nc1nnc(S(=O)(=O)N(C)c2ccccc2)s1 (stereo not given)	.	.	.	.	.
Cc1cc(C)c(CNC(=O)c2cc(C3CC3)nc3c2cnn3C(C)C)c(=O)[nH]1	.	.	.	.	.
COc1ccc(/C=C(/C#N)C(=O)NC2CCCCC2)cc1Br	36	.	.	.	.
COc1ccc(-c2csc(C(C)(O)c3ccc(F)c(F)c3)n2)cn1 (stereo not given)	.	.	.	.	/
Cc1ccc(C(=O)Nc2ccc3c(c2)nc2n3CCSC2)cc1	.	.	.	23988	.
O=S(=O)(NCCOc1ccccc1)c1ccc2ccccc2c1	.	?	.	19154	.
CCOC(=O)c1ccc(N/C=C/C(=O)c2ccc(OC)c(OC)c2)cc1	.	.	.	19087	.
SMILES	BoNT-F LC inh	BoNT-A LC inh2	Anthrax LF prot	Autofluor counter	MazEF act
Cc1ccc(Cn2nnc3c(=O)[nH]c(C4CCCN(S(=O)(=O)c5ccccc5)C4)nc32)cc1 (stereo not given)	.	.	.	.	.
CCCCCCn1cc(CN2CC(N3CCN(CCN(C)C)CC3)CS2(=O)=O)nn1 (stereo not given)	.	.	.	.	/
O=C(O)c1ccc2c(c1)NC(=O)C(N1CCCC1)S2 (stereo not given)	.	.	.	.	.
COC(=O)[C@H](CCSC)NC(=O)NCCc1ccc(F)cc1	.	.	.	23311	.
CCC(C)c1ccc(N2C(=O)NC(=O)/C(=C/c3cccn3CCOc3ccc(C)cc3)C2=O)cc1 (stereo not given)	.	.	.	.	123.8
COCC(=O)Nc1nc(-c2ccccc2)c(C)s1	.	.	.	19856	.
O=C(Nc1cccc(O)c1)c1cnn2cccnc12	.	.	.	19751	.
O=C(Nc1ccc(Cl)cc1)N1CCCC1	.	.	.	22686	.
CC(C)(O)C1=NOC(c2ccccc2)C1 (stereo not given)	.	.	.	16732	.
OC(c1ccc(F)cc1)c1nc(-c2ccoc2)cs1 (stereo not given)	.	.	.	.	/
COCCCNC(=O)C1CCN(c2ncccn2)CC1	.	.	.	.	.
